Experiment [1] has as its target Bile acid receptor (Homo sapiens) (UniProt Q96RI1). Nature of the experiment: qHTS assay for small molecule agonists of farnesoid X receptor signaling (AID 588527).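 Also: series mostly up to about 77 µM; 0% = vehicle basal and 100% = reference agonist.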 To be noted: HEK293T FXR-UAS-bla, beta-lactamase ratio, 16 h; activation: stronger effect = higher value. Summed up: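 FXR-UAS-bla HEK293T, 10% dialyzed FBS; cpds up to 92 uM titration, 16 h 37 C; CCF4 dye 2 h RT; fluorescence. Normalized to chenodeoxycholic acid 100 uM (100%) and DMSO (0%); Hill fit gives EC50, efficacy.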
On the technique in general: Quantitative high-throughput screening tests each substance at several concentrations.

Experiment [2] concerns the target Peroxisome proliferator-activated receptor delta (Homo sapiens) (UniProt Q03181). The experiment can be described thus: qHTS assay for small molecule agonists of peroxisome proliferator-activated receptor delta signaling (AID 588534).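 Also: 0% = DMSO basal wells and 100% = positive control agonist at 10 µM.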 The essentials:
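Reporter cells were plated and held 5 hrs at 37 C before compounds were added. After 18 hrs at 37 C, CCF4 dye was loaded for 2 hrs at RT and fluorescence measured.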

The target of experiment [3] is Glucocorticoid receptor (Homo sapiens) (UniProt P04150). The experiment can be described thus: qHTS assay for small molecule agonists of glucocorticoid receptor signaling (AID 588532; active = well fitted curve in the direction sought with a large enough effect in the signal ratio, with a control signal flat; the % refers to the signal ratio;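 also: 100% = dexamethasone at 0.1 µM and 0% = DMSO only wells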). The following applies: HeLa MMTV-bla, beta-lactamase ratio, agonist, 18 h; activation: stronger effect = higher value, percent of dexamethasone control, DMSO zero. Summed up: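 MMTV-bla HeLa, beta-lactamase reporter; medium with 1% charcoal/dextran-stripped FBS; cpds up to 92 uM, 18 h, 37 C; CCF4 readout 460/530 nm; Hill fit → EC50, efficacy vs 0.1 uM dexamethasone = 100%.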
Sequence of Glucocorticoid receptor (Homo sapiens) (P04150 whole entry, looked up): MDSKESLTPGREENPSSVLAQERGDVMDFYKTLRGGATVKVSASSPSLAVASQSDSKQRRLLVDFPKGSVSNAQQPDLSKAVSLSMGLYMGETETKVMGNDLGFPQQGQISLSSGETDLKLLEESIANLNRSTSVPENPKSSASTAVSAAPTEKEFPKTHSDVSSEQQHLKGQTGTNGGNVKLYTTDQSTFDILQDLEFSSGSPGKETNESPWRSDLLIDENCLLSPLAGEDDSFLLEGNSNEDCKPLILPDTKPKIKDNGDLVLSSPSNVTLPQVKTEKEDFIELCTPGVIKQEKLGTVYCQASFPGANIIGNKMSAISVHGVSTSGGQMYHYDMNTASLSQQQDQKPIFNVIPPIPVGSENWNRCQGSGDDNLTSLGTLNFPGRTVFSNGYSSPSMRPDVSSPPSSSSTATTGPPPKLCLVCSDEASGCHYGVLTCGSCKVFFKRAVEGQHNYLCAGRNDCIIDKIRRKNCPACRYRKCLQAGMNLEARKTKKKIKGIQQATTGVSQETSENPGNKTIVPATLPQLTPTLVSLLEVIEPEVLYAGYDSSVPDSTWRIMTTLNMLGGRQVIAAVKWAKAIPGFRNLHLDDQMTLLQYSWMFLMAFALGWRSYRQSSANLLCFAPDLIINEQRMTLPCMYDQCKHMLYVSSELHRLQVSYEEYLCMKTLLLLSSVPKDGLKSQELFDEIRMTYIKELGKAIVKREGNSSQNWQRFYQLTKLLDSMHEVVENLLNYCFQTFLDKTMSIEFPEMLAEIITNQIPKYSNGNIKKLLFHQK

Experiment [4] deals with Vitamin D3 receptor (Homo sapiens) (UniProt P11473). Nature of the experiment: qHTS assay for small molecule antagonists of vitamin D receptor signaling (AID 588541). Also: potency is read from the fitted curve at half-maximal effect. The essentials:
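VDR-UAS-bla HEK293T cells (2000/well, 2% charcoal-stripped FBS) were treated with titrated compounds plus 1-alpha,25-dihydroxyvitamin D3 (50 nM or 3 nM final) for 16 h at 37 C. CCF4 beta-lactamase fluorescence was read; Hill fits gave IC50.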

Experiment [5] can be described thus: qHTS assay for small molecule agonists of retinoid X receptor alpha signaling (AID 588544). Also: potency is read from the fitted curve at half-maximal effect. To be noted: HEK293T RXRa-UAS-bla, beta-lactamase reporter, 18 h; 530 nm emission.
Experiment [6] addresses Retinoic acid receptor RXR-alpha (Homo sapiens) (UniProt P19793). The experiment is described as above.
Experiment [7] in a line: qHTS assay for small molecule agonists of the antioxidant response element (ARE) signaling pathway (AID 651741; active = well fitted activation curve with a large enough effect in the signal ratio; the % refers to the signal ratio; also: potency is read from the fitted curve at half-maximal effect). Summed up: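 ARE-bla HepG2 cells (beta-lactamase reporter under ARE control) were plated at 2,000 cells/well, preincubated 5 h at 37 C/5% CO2, then treated with DMSO-dissolved compounds for 16 h at 37 C; LiveBLAzer B/G FRET substrate added, fluorescence read after 2 h at room temperature.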

Experiment [8] is described as follows: qHTS assay for environmental chemicals that activate the Aryl hydrocarbon Receptor (AhR) signaling pathway (AID 651777; active = well fitted curve in the direction sought with a large enough effect; an effect the other way counts as inactive or inconclusive; also: nearly all actives have a fitted effect of over 15% in size; also: potency is read from the fitted curve at half-maximal effect; as to activation: % of control where 0% means no effect). The following applies: 1A2-DRE human hepatoma cells, luciferase, 24 h; activation: stronger effect = higher value. Summed up:
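Concentration–response screening used 1,200 1A2-DRE cells per well, 24 hr compound exposure (37 C, 5% CO2), and One-Glo luminescence as the AhR-driven CYP1A2 reporter signal.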

Experiment [9] addresses Peroxisome proliferator-activated receptor alpha (Homo sapiens) (UniProt Q07869). The experiment can be described thus: qHTS assay for small molecule agonists of the peroxisome proliferator-activated receptor alpha (PPARalpha) signaling pathway (AID 651778; active = well fitted curve in the direction sought with a large enough effect; an effect the other way counts as inactive or inconclusive; also: % of control where 0% means no effect). To be noted: PathHunter PPARalpha complementation, chemiluminescence, 6 h; max response: stronger effect = higher value. Summed up: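 Cells plated at 2,000/well and held overnight at 37 C, 5% CO2, then compound added by pin tool for 6 hr; after PathHunter detection reagent and 60 min at room temperature, chemiluminescence from enzyme complementation was read.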

A short description of experiment [10]: qHTS assay for small molecule agonists of the antioxidant response element (ARE) signaling pathway measured by Nrf2-dependant transcriptional activity - cell viability counter screen (AID 720653; active = well fitted curve in the direction sought with a large enough effect in the repeat runs; an effect the other way counts as inactive or inconclusive; also: potency is read from the fitted curve at half-maximal effect; as to max response: % is scaled to controls: 0 for no effect and ±100 for the full control effect). The following applies: ARE-bla HepG2 viability, CellTiter-Glo ATP luminescence, 16 h; max response: stronger effect = lower value. Summed up:
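ARE-bla HepG2 cells (2,000/well) rested 5 hrs at 37C/5% CO2, then exposed to compounds in DMSO for 16 hrs. Viability was read in the same wells as intracellular ATP by luminescence, 30 min at room temperature after reagent addition.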

The nature of experiment [11]: qHTS assay for cell viability of HEK293 cells (AID 743288; active = well fitted curve in the direction sought with a large enough effect; an effect the other way counts as inactive or inconclusive; also: nearly all actives have a fitted effect of over 50% in size; also: potency is read from the fitted curve at half-maximal effect; as to max response: % is scaled to controls: 0 for no effect and ±100 for the full control effect). To be noted: ATP luminescence (CellTiter-Glo), 18 h; max response: stronger effect = lower value. The essentials:
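Environmental chemicals tested in qHTS format against parental HEK293 cells; 18 h treatment, 37 C; read-out ATP luminescence (CellTiter-Glo), 30 min RT development.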

For experiment [12], the target named is Peroxisome proliferator-activated receptor gamma (Homo sapiens) (UniProt P37231). The experiment can be described thus: qHTS assay for small molecule agonists of peroxisome proliferator-activated receptor gamma signaling (AID 588536; active = well fitted curve in the direction sought with a large enough effect in the signal ratio, with a control signal flat, not every such curve was filed as active; the % refers to the signal ratio;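 also: 0% = DMSO basal wells and 100% = rosiglitazone at 2 µM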). The essentials:
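PPAR-gamma-UAS-bla HEK293 cells in medium with 1% charcoal/dextran-treated FBS were exposed to compounds for 16 h at 37 C. Beta-lactamase activity was read with CCF4 substrate (405 nm excitation, 460/530 nm emission).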

Experiment [13] deals with Vitamin D3 receptor (Homo sapiens) (UniProt P11473). The experiment can be described thus: qHTS assay for small molecule agonists of vitamin D receptor signaling (AID 588543).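 Also: 0% = DMSO basal and 100% = reference agonist control.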 Summed up: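 β-lactamase reporter, VDR-UAS-bla HEK293T, agonist mode. Cells plated 5 h at 37 °C, compound titration 16 h at 37 °C, CCF4 dye 2 h RT, ratio 460/530 nm. Hill fit → EC50, efficacy vs 50 nM 1α,25-(OH)2D3.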
Sequence of Vitamin D3 receptor (Homo sapiens) (P11473 whole entry, looked up): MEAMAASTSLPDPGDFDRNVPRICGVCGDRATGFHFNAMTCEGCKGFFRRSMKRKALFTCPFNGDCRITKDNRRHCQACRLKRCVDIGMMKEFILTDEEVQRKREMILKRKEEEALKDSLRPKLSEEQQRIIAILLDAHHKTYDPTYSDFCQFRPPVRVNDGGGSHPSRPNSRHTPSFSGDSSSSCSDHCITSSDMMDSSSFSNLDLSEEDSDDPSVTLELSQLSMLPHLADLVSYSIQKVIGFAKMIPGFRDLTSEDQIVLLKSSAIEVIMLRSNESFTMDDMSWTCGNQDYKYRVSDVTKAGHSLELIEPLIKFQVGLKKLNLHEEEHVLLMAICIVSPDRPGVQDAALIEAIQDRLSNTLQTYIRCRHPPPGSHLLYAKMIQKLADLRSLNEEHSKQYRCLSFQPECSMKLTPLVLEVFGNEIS

Experiment [14] can be described thus: qHTS assay for small molecule activators of the nuclear factor-kappa B (NF-kB) signaling pathway (AID 651749; active = well fitted activation curve with a large enough effect in the signal ratio; the % refers to the signal ratio; also: series mostly up to about 77 µM; % of control where 0% means no effect). To be noted: NF-kB-bla ME-180 cells, beta-lactamase FRET ratio, 16 h; activation: stronger effect = higher value. The essentials:
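ME-180 cells stably carrying a beta-lactamase reporter under an NF-kB response element were exposed to compound or DMSO vehicle for 16 hr at 37C, 5% CO2. Pathway activation was read by FRET, since reporter expression disrupts FRET.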

Experiment [15] is described as follows: qHTS assay for cell viability of the p53RE-bla HCT-116 cell line (AID 743292; active = well fitted curve in the direction sought with a large enough effect; an effect the other way counts as inactive or inconclusive; also: % is scaled to controls: 0 for no effect and ±100 for the full control effect; nearly all actives have a fitted effect of over 55% in size). The essentials: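 Compound-exposed HCT-116 (p53RE-bla) cells, 4,000 per well, were kept 16 h at 37 C following a 5 h preincubation. Cell number was estimated from total ATP by CellTiter-Glo luminescence read after 30 min at room temperature.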
In experiment [16] the target is Thyroid hormone receptor beta (Homo sapiens) (UniProt P10828). Nature of the experiment: qHTS assay for small molecule agonists of thyroid hormone receptor beta signaling (AID 588545). Summed up: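 Agonist-mode beta-lactamase reporter assay, HEK 293 cells, 2% charcoal/dextran FBS; cells plated 4 hrs, compound 18 hrs at 37 C, CCF4 2 hrs RT. Normalized to 10 nM T3 (100%) and DMSO (0%); Hill fit gives EC50, efficacy.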
Sequence of Thyroid hormone receptor beta (Homo sapiens) (P10828 whole entry, looked up): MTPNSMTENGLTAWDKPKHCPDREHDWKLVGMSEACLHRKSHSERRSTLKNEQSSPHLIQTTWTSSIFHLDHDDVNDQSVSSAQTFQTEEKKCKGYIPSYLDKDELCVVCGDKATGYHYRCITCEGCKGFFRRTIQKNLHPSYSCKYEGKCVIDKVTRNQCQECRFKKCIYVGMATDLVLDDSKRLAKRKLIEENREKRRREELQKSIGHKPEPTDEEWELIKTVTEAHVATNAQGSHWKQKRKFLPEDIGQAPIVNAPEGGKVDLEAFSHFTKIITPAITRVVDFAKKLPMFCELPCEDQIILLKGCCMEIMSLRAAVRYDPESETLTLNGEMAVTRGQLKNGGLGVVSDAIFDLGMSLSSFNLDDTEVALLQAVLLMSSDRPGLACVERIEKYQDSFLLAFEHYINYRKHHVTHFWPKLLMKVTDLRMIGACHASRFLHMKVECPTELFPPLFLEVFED

Experiment [17] can be described thus: qHTS assay for small molecule antagonists of retinoid X receptor alpha signaling (AID 588546; active = well fitted inhibition curve with a large enough effect in the signal ratio, with a control signal flat, not every such curve was filed as active; the % refers to the signal ratio; also: potency is read from the fitted curve at half-maximal effect;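 as to max response: cells stimulated with 9-cis-retinoic acid as agonist; % is scaled to controls: 0 for no effect and ±100 for the full control effect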). To be noted: HEK293T RXRa-UAS-bla, beta-lactamase ratio, antagonist mode; measured here: W530 green channel, cytotoxicity proxy. The essentials:
(§1)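 Beta-lactamase reporter inhibition, read as CCF4 fluorescence ratio (ex 405, em 460/530 nm) after 2 h at RT. HEK293T UAS-bla cells, 2500/well, were stimulated with 9-cis-RA at 500 or 100 nM final alongside test compound for 18 h at 37 C.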

The target of experiment [18] is Retinoic acid receptor RXR-alpha (Homo sapiens) (UniProt P19793). The experiment is described as above. The following applies: HEK293T RXRa-UAS-bla, beta-lactamase ratio, antagonist mode. The essentials:
as §1

A short description of experiment [19]: qHTS assay for small molecule agonists of the antioxidant response element (ARE) signaling pathway measured by Nrf2-dependant transcriptional activity (AID 720636; active = well fitted curve in the direction sought with a large enough effect in the repeat runs; an effect the other way counts as inactive or inconclusive; also: potency is read from the fitted curve at half-maximal effect). The essentials:
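Attachment 6 hr at 37 C, then compound versus DMSO vehicle for 16 hr in ARE-luc HepG2 cells (1% dialyzed FBS); luminescence recorded 30 min after ONE-Glo addition at room temperature.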

SMILES strings stand for the structures. Values joined by “and” are separate entries in the source; they are usually repeats but may differ in a detail not shown here. Equal entries are not always repeated. Inconclusive results are not listed. Active and inactive are the calls of the source. Unless noted, calls follow the shape of the full dose curve.

Sequence of Peroxisome proliferator-activated receptor alpha (Homo sapiens) (Q07869 whole entry, looked up): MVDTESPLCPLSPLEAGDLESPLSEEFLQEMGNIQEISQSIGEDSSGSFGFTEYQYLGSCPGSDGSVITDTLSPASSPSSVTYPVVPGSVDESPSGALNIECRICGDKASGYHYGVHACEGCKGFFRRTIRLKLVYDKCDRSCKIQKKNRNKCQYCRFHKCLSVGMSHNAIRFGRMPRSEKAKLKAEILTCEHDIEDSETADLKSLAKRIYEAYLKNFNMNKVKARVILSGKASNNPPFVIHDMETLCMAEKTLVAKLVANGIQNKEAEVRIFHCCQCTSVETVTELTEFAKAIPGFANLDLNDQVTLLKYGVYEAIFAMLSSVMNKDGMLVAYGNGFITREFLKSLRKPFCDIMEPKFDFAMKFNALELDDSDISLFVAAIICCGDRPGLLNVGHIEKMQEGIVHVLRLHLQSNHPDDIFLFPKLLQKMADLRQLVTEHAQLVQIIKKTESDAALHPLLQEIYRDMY
Sequence of Peroxisome proliferator-activated receptor delta (Homo sapiens) (Q03181 whole entry, looked up): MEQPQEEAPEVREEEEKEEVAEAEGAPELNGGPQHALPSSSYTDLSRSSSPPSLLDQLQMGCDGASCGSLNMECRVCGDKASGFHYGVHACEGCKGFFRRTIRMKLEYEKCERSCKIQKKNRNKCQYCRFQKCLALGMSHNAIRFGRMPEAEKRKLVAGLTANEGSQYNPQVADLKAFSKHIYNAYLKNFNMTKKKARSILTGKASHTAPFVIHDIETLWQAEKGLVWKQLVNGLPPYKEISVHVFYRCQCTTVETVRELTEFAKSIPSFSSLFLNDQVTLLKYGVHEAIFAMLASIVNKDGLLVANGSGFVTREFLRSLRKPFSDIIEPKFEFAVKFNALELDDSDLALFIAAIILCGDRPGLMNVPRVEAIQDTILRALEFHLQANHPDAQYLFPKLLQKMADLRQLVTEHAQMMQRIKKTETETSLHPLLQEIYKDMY
Sequence of Bile acid receptor (Homo sapiens) (Q96RI1 whole entry, looked up): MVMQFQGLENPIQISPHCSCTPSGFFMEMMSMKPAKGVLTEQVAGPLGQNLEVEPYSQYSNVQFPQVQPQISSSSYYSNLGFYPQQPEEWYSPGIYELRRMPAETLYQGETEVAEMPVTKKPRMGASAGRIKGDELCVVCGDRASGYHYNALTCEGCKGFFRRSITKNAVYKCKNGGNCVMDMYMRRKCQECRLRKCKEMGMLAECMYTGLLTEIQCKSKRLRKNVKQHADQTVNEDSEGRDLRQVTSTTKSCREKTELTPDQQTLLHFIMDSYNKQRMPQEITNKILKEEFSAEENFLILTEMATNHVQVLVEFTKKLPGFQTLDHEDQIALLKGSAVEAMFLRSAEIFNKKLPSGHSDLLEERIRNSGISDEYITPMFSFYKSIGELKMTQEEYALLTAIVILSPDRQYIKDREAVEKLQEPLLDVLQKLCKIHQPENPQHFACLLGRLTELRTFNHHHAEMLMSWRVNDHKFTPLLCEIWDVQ
Sequence of Retinoic acid receptor RXR-alpha (Homo sapiens) (P19793 whole entry, looked up): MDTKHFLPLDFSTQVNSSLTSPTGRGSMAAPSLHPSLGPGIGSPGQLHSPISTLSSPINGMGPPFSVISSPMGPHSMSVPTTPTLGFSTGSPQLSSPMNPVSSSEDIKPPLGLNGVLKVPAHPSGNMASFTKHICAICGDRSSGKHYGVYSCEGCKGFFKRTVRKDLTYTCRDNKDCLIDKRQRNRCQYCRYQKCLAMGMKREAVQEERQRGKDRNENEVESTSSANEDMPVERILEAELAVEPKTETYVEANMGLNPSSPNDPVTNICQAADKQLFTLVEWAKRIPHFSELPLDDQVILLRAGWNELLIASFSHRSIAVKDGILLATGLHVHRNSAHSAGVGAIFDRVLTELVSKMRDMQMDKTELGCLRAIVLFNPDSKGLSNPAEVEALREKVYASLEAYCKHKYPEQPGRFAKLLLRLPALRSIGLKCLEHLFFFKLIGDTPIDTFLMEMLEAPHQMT
Sequence of Peroxisome proliferator-activated receptor gamma (Homo sapiens) (P37231 whole entry, looked up): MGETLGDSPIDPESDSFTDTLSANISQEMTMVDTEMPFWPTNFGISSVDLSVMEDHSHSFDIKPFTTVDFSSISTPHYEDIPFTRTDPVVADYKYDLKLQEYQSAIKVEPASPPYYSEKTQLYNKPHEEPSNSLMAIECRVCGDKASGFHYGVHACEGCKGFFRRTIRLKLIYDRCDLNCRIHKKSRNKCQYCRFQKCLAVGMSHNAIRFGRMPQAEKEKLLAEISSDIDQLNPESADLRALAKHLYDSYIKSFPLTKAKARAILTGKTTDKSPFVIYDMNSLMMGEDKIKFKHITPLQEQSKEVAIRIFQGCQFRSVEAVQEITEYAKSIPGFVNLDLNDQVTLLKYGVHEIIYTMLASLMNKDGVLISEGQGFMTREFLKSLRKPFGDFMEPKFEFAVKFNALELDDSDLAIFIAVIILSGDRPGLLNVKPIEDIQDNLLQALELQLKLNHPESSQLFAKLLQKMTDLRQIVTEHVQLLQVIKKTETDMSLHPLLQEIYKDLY

For `Cc1c(C(=O)O)c(O)cc2c1C(=O)c1c(O)c([C@H]3O[C@H](CO)[C@@H](O)[C@H](O)[C@H]3O)c(O)c(O)c1C2=O`, the activation in experiment [1] is -1.49% (inactive). Moreover, the result in experiment [2] was inactive.
Take `CCC[CH2][Sn]([CH2]CCC)([CH2]CCC)[O][Sn]([CH2]CCC)([CH2]CCC)[CH2]CCC`: the activation in [1] was 0.0431% (inactive); in experiment [3] it was 3.22% (inactive); in experiment [8], 0.111% (inactive). Also, the Potency is 22.4 µM (active) in experiment [4]; 0.355 µM (active) in experiment [6]; 27.3 µM (active) in [7]; 22.4 µM (active) in [10]; 31.6 µM (active) in experiment [11]. Moreover, the figures for the max response in experiment [5] and in experiment [9] were -23.3% and 5.55% (inactive), respectively.
For `C=CC(C)(O)CC/C=C(\C)CCC=C(C)C` (stereo unspecified), the activation in experiment [1] was 0.971% (inactive). The compound was called inactive in [2].
On the same counts, the results for `Cc1cccc2ccccc12` are -0.539% (inactive) and “inactive”.
On the same counts, the results for `CCCCN(CCO)CCCC` are -4.1% (inactive) and “inactive”.
In the same order, the values of `CCCCCCCC/C=C\CCCCCCCC(=O)N(CCO)CCO` are 0.527% (inactive) and “inactive”.
As for `CC(C)CCOC(=O)/C=C/c1ccccc1`, the activation in [1] was -2.58% (inactive). Moreover, the compound was classed as inactive in experiment [2].
Take `CN(C)c1ccc(C(=O)c2ccc(N(C)C)cc2)cc1`: the results for the activation in experiment [1], in experiment [3] and in [14] were -3.55% (inactive), -2.75% (inactive) and 1.06% (inactive), respectively. For the same compound, the Potency result in [12] and in experiment [15] was “inactive” throughout. In addition, in experiment [13], the outcome was inactive. The Potency in experiment [8] is 5.01 µM (active). Also, the max response is -1.25% (inactive) in experiment [9], -12.9% (inactive) in [10] and -23.3% (inactive) in experiment [11].
For the compound `Clc1ccc(Cl)c(Cl)c1Cl`, the activation in experiment [1] was 1.31% (inactive) and 2.13% (inactive). The call in experiment [2] was inactive.
Consider `Fc1ccc(Oc2ccnc3cc(Cl)cc(Cl)c23)cc1`, for which the activation in experiment [1] was -3.06% (inactive); in [3] it was -6.4% (inactive); in [8] it was 15% (inactive). For the same compound, the Potency result in experiment [16] was “inactive”. The max response is 20.3% in experiment [17], 3.62% (inactive) in experiment [9] and -31.6% (inactive) in experiment [10]. Further, the Potency in [18] is 39.8 µM (active); in experiment [7], 21.7 µM (active); in experiment [19] it was 34.4 µM (active).
As to `N#CC1(O)CCCCC1`, the activation in experiment [1] is -2.07% (inactive). For the same compound, the outcome in [2] was inactive.

These data come from PubChem BioAssay (NCATS).
